Bioassay records (PubChem)
Compounds with a hit are over-represented: about 1.5% of the library has one in this group of screens.
cardiac RTF act: increases calcium sensitivity of human cardiac regulated thin filaments. activation, % at 7.2 µM. IANBD-labeled TnC RTF fluorescence at EC20 calcium; 0% EC20 calcium, 100% full calcium. AID 493008. 340,000 tested, 0.24% active;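 active means activation above the mean over all tested compounds plus 3 SD, cut at about 30% in these data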;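 further: rise in fluorescence read as greater calcium sensitivity of cardiac thin filaments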
IDE inh: inhibits human insulin-degrading enzyme in HEK cells. P14735. FAbetaB cleavage, fluorescence polarization. inhibition, % at 5.59 µM. 320,000 tested, 0.41% active;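 active means percent inhibition above the average of all tested compounds plus 3 SD, set per screening campaign, cut at about 16% in these data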;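 further: IDE supplied by intact live HEK cells; FP after avidin binding of uncleaved biotin substrate so inhibition keeps polarization high; 0% = DMSO wells and 100% = 60 µM reference IDE inhibitor Ii1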
Cardiac RTF inh: cardiac RTF calcium desensitization; 340,000 tested, 0.12% active; inhibition, % at 7.15 µM; P19429+P45379; AID 493244; IANBD-labeled cardiac RTF, Ca2+ fluorescence;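 active means inhibition above the mean inhibition of all tested compounds plus 3 SD, cut at about 17% in these data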;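 further: assay run at fixed EC70 calcium of 1.6 mM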
CRFR2-BP ag: CRF-BP/CRF-R2 complex agonism. HEK293 CRF-R2/CRF-BP, calcium dye fluorescence (FLIPR); percent of saturating CRF peptide response. 350,000 tested, 0.46% active. activation, % at 13.2 µM;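 active means activation of at least 50%, plus an integration ratio under a set limit after plate pattern correction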;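 further: plate controls were neutral control wells without compound for no effect and CRF at EC100 for full effect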
CRFR2-BP antag: blocks CRF-induced signaling of the CRF-BP/CRF-R2 complex | inhibition, % at 11.8 µM | HEK293 CRF-R2/CRF-BP, CRF-induced calcium fluorescence | 350,000 tested, 0.59% active;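 active means inhibition of the ligand-induced calcium signal above about 50% at the single tested concentration, limit read from the data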
IDE cell activ: boosts human insulin-degrading enzyme activity in HEK cells; P14735; FAbeta-B cleavage, fluorescence polarization; 0% vehicle, 100% cell-free pure enzyme wells; activation, % at 5.96 µM; 340,000 tested, 0.073% active; AID 493087;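 active means activation above the mean of all tested compounds plus 3 SD, set per screening campaign, cut at about 17% in these data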
The depositor's hits bear a star; i = inactive; nt = not tested or not shown.

SMILES	cardiac RTF act	IDE inh	Cardiac RTF inh	CRFR2-BP ag	CRFR2-BP antag	IDE cell activ
COc1ccccc1N1CCN(CC(=O)Nc2c(C)n[nH]c2C)CC1	0	9	-1	-4	68*	-4
Cc1cc([N+](=O)[O-])ccc1NCc1ccccc1	-3	6	-10	1	114*	6
O=C(CN(C(=O)CCC(=O)Nc1nccs1)c1ccccc1F)NCCc1ccccc1	-5	-5	-6	1	-29	5
COc1ccc(CNC(=O)CCc2nnc3ccc(NCCCN4CCCC4=O)nn23)cc1	5	0	-3	0	0	1
O=S(=O)(c1ccc(NCc2ccccc2)cc1)N1CCOCC1	-5	1	-3	-11	-6	0
O=C1Cc2ccccc2C(=O)N1c1cccc(Cl)c1	3	6	-3	-1	2	3
CN(C)c1cc(Nc2ccc(O)cc2)c([N+](=O)[O-])c2nonc12	3	8	3	-10	14	1
CN1[C@@H]2CC[C@H]1CC(OC(=O)C(CO)c1ccccc1)C2 (stereo partly specified)	i	2	i	-2	23	4
Cn1c(CN2CCCCC2)nc2cc(NS(=O)(=O)c3ccc(Cl)cc3)ccc21	5	2	-8	86*	-73	4
Cc1cc(Cl)ccc1OC(C)C(=O)OCC(=O)c1ccc[nH]1 (stereo unspecified)	0	-5	-6	0	-8	0
CCOc1ccc(C2C=C(c3ccc(C)cc3)Nc3nnnn32)cc1 (stereo unspecified)	54*	6	-76	69*	-30	-49
c1ccc(CCn2nnnc2CN2CCCc3ccccc32)cc1	9	1	-14	68*	-17	4
Cc1nc(-c2ccc(F)cc2)c(CC(=O)N2CCN(S(=O)(=O)c3cccc(F)c3)CC2)s1	-3	0	-46	0	-2	-4
O=C(NC(=S)Nc1ccc(F)cc1)c1ccc2c(c1)OCCO2	-5	1	-17	93*	-195	3
Cc1ccc(/C=C2\Oc3cc(OCC(=O)NN)ccc3C2=O)o1	1	nt	-13	0	1	-4
COc1ccccc1C(=O)NNC1=C(C(=O)C(F)(F)F)CCC1	-2	-6	4	62*	28	3
CCOC(=O)C1CCN(c2ncnc3c2nnn3Cc2ccccc2Cl)CC1	-7	1	3	-1	59*	3
CN(C)c1ccc(/C=C2\N=C(c3ccc(Cl)c([N+](=O)[O-])c3)NC2=O)cc1	0	10	-6	62*	-106	0
CCOC(=O)c1sc(NC(=O)c2cc(-c3ccc(C)cc3)nc3ccccc23)c(C#N)c1C	-4	4	1	47	17	0
O=C(Nc1cc(C(F)(F)F)ccc1Cl)C(Sc1n[nH]c(=O)[nH]c1=O)c1ccccc1 (stereo unspecified)	-1	3	-2	-1	-21	1
CN(c1ccccc1)S(=O)(=O)c1cccc(NC(=O)CSc2nccc(=O)[nH]2)c1	-9	4	-1	-2	2	-3
CCCCCC(=O)NNC(=O)c1ccc(F)cc1	5	8	1	0	53*	4
COc1ccc(C2C(C#N)=C(N)SC(N)=C2C#N)cc1OC	36*	13	-59	19	-28	-15
O=C(NN1CCOCC1)c1cc(S(=O)(=O)Nc2cccc(C(F)(F)F)c2)ccc1Cl	-2	0	-9	1	-10	5
COc1ccc(Cn2c(SCc3cc(C)ccc3C)nc3cc(OC)c(OC)cc3c2=N)cc1	0	1	-5	2	-30	27*
SMILES	cardiac RTF act	IDE inh	Cardiac RTF inh	CRFR2-BP ag	CRFR2-BP antag	IDE cell activ
CC(=O)N1CCc2ccc(S(=O)(=O)N3CC(C)OC(C)C3)cc21 (stereo unspecified)	0	-3	5	1	2	4
CC(=O)NC1=NN(C(C)=O)C(c2ccccn2)S1 (stereo unspecified)	5	-3	-8	-1	9	9
O=[N+]([O-])c1ccc(NC(=S)NCCc2ccc(F)cc2)cc1	0	4	-6	29	54*	0
COc1ccc(C(C(=O)NC2CCCCC2)N(C(=O)c2sc(C)nc2C)c2ccc(OC)cc2)cc1 (stereo unspecified)	4	-1	-4	-2	64*	4
CN(C)c1cccc(C(=O)NNC(=O)CN2C(=O)C3CC=CCC3C2=O)c1 (stereo unspecified)	-4	4	6	0	8	3
CC(=O)Nc1ccc(N=Cc2c(O)c(C(=O)Nc3ccccc3)cc3ccccc23)cc1	nt	-3	nt	115*	-88	nt
CCCN(C(=O)CSc1n[nH]c(-c2ccc(OC)cc2)n1)c1c(N)n(Cc2ccccc2)c(=O)[nH]c1=O	-11	8	-3	1	59*	2
COc1ccc(C(C(=O)NC2CCCC2)N(C(=O)CNC(=O)c2ccco2)c2cccnc2)cc1 (stereo unspecified)	-1	-1	-6	5	-8	1
CCOc1ccc(S(=O)(=O)N2CCN(C(=O)C3CSC4(C)CCC(=O)N34)CC2)cc1 (stereo unspecified)	7	-1	0	1	-2	-2
COC(=O)C1=C/C=C\CN(C(c2ccccc2)c2ccccc2)/C=C\1C(=O)OC	nt	nt	nt	1	52*	nt
O=C(NNC(=O)c1ccc([N+](=O)[O-])cc1)c1ccc(Br)cc1	-2	1	-3	0	-4	0
CCc1ccc(NC(=O)CN2C(=O)C(=O)N(Cc3ccccc3)C2=O)cc1	nt	2	nt	nt	nt	nt
O=C(c1ccc(F)cc1Cl)N(Cc1ccco1)C1CCS(=O)(=O)C1 (stereo unspecified)	4	0	-7	0	75*	5
CCCCN(C)Cc1cc(=O)oc2ccc3ccccc3c12	1	-6	-14	-5	-4	-1
COC(=O)CC1SC(=O)NC1=Nc1ccc(OC)cc1 (stereo unspecified)	5	-4	-2	-8	73*	4
CCOC(=O)Nc1nnc(CCc2ccccc2)s1	-4	3	-24	2	-34	0
COc1ccccc1NS(=O)(=O)c1cc(C(=O)NCCC(C)C)ccc1F	-1	3	-2	85*	-87	3
CCN(CC)C(=O)[C@H]1C[C@H](CC(=O)NC/C=C(\C)CCC=C(C)C)C(=O)N2CCc3c([nH]c4cc(CCC(=O)N(C)C)ccc34)[C@]12C	-8	nt	-2	0	67*	2
O=C1CC(O)(C(F)(F)F)Oc2c1ccc1ccccc21 (stereo unspecified)	1	2	-3	62*	65*	0
CCCOc1ccc(-c2nn(-c3ccccc3)cc2/C=C2\SC(=S)N(C3CCS(=O)(=O)C3)C2=O)cc1 (stereo unspecified)	-8	-2	-3	48	-55	3
